Screening data: PubChem, National Center for Advancing Translational Sciences (NCATS)
The sample as a whole holds a higher share of hits than the screen did.
IMPase cell inh: membrane-permeable compound that blocks inositol monophosphatase | inhibition (IP1 accumulation), % at 46.1 µM | 120,000 tested, under 10 active | P97697 | CHO-M1 cells, IP1 accumulation, HTRF TR-FRET ratio; active = well fitted curve in the direction sought with a large enough effect in the signal ratio, not every such curve was filed as active; inconclusive = small, poorly fitted or top-dose-only effect, or a change in a side signal; inactive = no such curve, though single readings can be large or run the other way; the % refers to the signal ratio;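 also: cells stimulated with carbachol in lithium chloride buffer; higher means more IMPase inhibition seen as more IP1 and lower FRET ratio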
Target sequence (P97697 whole entry, looked up): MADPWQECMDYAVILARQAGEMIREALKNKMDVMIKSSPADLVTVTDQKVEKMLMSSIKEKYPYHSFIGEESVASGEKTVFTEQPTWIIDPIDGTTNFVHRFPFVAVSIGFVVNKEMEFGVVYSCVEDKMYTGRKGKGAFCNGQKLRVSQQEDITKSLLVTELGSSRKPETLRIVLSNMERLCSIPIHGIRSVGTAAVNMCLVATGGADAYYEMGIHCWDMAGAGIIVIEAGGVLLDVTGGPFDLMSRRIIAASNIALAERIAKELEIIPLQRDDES
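Seeded CHO-M1 cells were dosed with compound at up to 46 uM, stimulated with carbachol for 30 min, then lysed in IP-One detection reagents. Higher IP1 lowers the TR-FRET signal.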
p53ts 32C kill: kills p53ts cells at the permissive temperature; H1299-p53A138V at 32C, ATP luminescence viability, 24 h; Potency, µM (highest dose often 46.1 µM), usual class: cytotoxic; hit rate 0.93% among 130,000; AID 924; also: nearly all actives have a fitted effect of over 55% in size
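Viability by ATPlite luminescence after 24 h compound treatment (up to 46 uM) at the permissive 32C. Cells are H1299 carrying p53 A138V. Scale runs from DMSO basal to 100 uM tamoxifen as full kill; AC50 from Hill fits.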
IkB signaling: inhibitors of IkB signaling in ABC-DLBCL cells | Potency, µM (titrated, usually from 57.1 µM) | ABC-DLBCL IkBa-CBG/CBR dual luciferase ratio, 4 h; response scale: scaled: untreated 0%, proteasome inhibitor 100% | hit rate 0.04% among 110,000; active = well fitted curve in the direction sought with a large enough effect in the signal ratio, not every such curve was filed as active; inconclusive = small, poorly fitted or top-dose-only effect, or a change in a side signal; the % refers to the signal ratio;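 also: the direction sought is a rising ratio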
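In this assay, an IκBα–CBG68 fusion accumulates when IKK-driven degradation is blocked; native CBR normalizes for cell number. OCI-Ly3 cells were treated 4 h with compound and doxycycline, then green and red light read after Chroma-Glo addition.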
Peg3 imprint: inducers of genomic imprint erasure in mouse ES cells; hit rate 0.02% among 110,000; Potency, µM (doses to about 60.7 µM), most hits filed as activators; mouse ES Peg3-LacZ reporter, beta-gal luminescence, 40 h
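Gelatin-coated wells received 300 freshly trypsinized female ES cells with a Peg3LacZ-Neo reporter on the maternal allele, then incubated 40 hours at 37C. BetaGlo was added for 5 minutes at room temperature before a single luminescence read.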
FLuc inh: inhibitors of firefly luciferase. Potency, µM (highest dose often 57.1 µM), most hits filed as inhibitors. AID 411. P08659. hit rate 2.2% among 72,000. purified firefly luciferase, luminescence, 8 min; also: nearly all actives have a fitted effect of over 40% in size
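Here, luciferase activity is measured as luminescence following an 8 min room-temperature reaction at 10 uM ATP, pH 7.2. Every library sample is titrated.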
p53ts 39C tox: kills p53ts cells at the nonpermissive temperature; H1299-p53A138V viability at 39C, ATP luminescence, 24 h; Potency, µM (titrated, usually from 46.1 µM), hits mostly cytotoxic; hit rate 1.5% among 130,000; AID 902; also: nearly all actives have a fitted effect of over 55% in size
A number is an active result; [ ] = remark or other dose. Unless noted, calls follow the shape of the dose curve; as a rule, active = well fitted curve in the direction sought with a large enough effect; inconclusive = small, poorly fitted or top-dose-only effect, or another doubt; inactive = no such curve, though single readings can be large; an effect the other way counts as inactive or inconclusive.

Results for CCCN1Cc2cccc(C(=O)Nc3ccc(OC)c(OC)c3)c2C1=O ?
p53ts 32C kill: inactive; IkB signaling: inactive; Peg3 imprint: inactive; FLuc inh: inactive; p53ts 39C tox: inactive

Results for CCOc1ccc(NC(=O)c2ccc(N)cc2)cc1 ?
IMPase cell inh: inactive; p53ts 32C kill: 13µM; IkB signaling: inconclusive; Peg3 imprint: inactive; FLuc inh: 13µM; p53ts 39C tox: 13µM

Results for CN(C)c1ccc(NC(=O)c2sc(SCC(=O)Nc3nccs3)nc2N)cc1 ?
IMPase cell inh: inactive; FLuc inh: 3.98µM

Results for COc1ccccc1CNc1cc(-c2ccccc2OC)ncn1 ?
p53ts 32C kill: 12.6µM; IkB signaling: inactive[11.4 µM]; Peg3 imprint: inactive; FLuc inh: inactive[2.29 µM]; p53ts 39C tox: inconclusive

Results for COc1ccc(-c2cc(C(F)(F)F)nc(S(=O)(=O)CCCC(=O)Nc3cccc(O)c3)n2)cc1OC ?
p53ts 32C kill: inconclusive; IkB signaling: inconclusive; Peg3 imprint: inactive[10.9 µM]; p53ts 39C tox: 3.2µM

Results for COc1cccc([C@H]2Oc3ccc(OC)cc3/C(=N\O[C@@H](C)c3cn([C@H](CO)Cc4ccccc4)nn3)[C@@H]2O)c1 ?
p53ts 32C kill: inactive[9.22 µM]; FLuc inh: inactive[11.4 µM]; p53ts 39C tox: inactive[9.22 µM]

What do the screens show for `CCc1nnc(NC(=O)c2nc(S(=O)(=O)Cc3cccc(C)c3)ncc2Cl)s1`?
p53ts 32C kill: inconclusive; IkB signaling: inactive; Peg3 imprint: inactive[10.9 µM]; p53ts 39C tox: 5.01µM

What do the screens show for `C[C@@]12CCC(=O)C=C1CC[C@@H]1[C@@H]2[C@H](O)C[C@]2(C)[C@@H]1CC[C@]2(O)C(=O)COC(=O)CCC(=O)O`?
IMPase cell inh: inactive; p53ts 32C kill: inactive; IkB signaling: 0.13µM; FLuc inh: inactive; p53ts 39C tox: inactive

Results for CCN1CCN(c2cc(C)c3cc(NC(=O)c4cc(Br)ccc4Cl)ccc3n2)CC1 ?
p53ts 32C kill: inconclusive; IkB signaling: inconclusive; Peg3 imprint: inactive[10.9 µM]; p53ts 39C tox: 13µM

What do the screens show for `Cc1ccc(C(=O)Nc2ccc3c(c2)nc2n3CCSC2)cc1`?
IMPase cell inh: inactive; p53ts 32C kill: 7.9µM; IkB signaling: inconclusive; Peg3 imprint: inactive; FLuc inh: 7.9µM; p53ts 39C tox: inconclusive

What do the screens show for `Cc1oc(-c2ccc(Cl)cc2)nc1CS(=O)CC(=O)N1CCN(c2cccc(C(F)(F)F)c2)CC1` (stereo unspecified)?
p53ts 32C kill: inactive; IkB signaling: inactive; Peg3 imprint: inactive[10.9 µM]; p53ts 39C tox: inactive

How did CO[C@H]1COC(=O)[C@@H](C)COC(=O)[C@@H](OCc2ccccc2)/C=C\[C@@H]1C do in these assays?
p53ts 32C kill: inactive[9.22 µM]; FLuc inh: inactive[11.4 µM]; p53ts 39C tox: inactive[9.22 µM]

What do the screens show for `O=C(c1ccccc1)c1cc(-c2ccccc2)on1`?
IMPase cell inh: inactive; FLuc inh: 1.6µM

How did CCOc1ccccc1NC(=O)c1sc2nc(C)cc(C)c2c1N do in these assays?
IMPase cell inh: inactive; p53ts 32C kill: inactive; IkB signaling: inactive; Peg3 imprint: inactive[10.9 µM]; p53ts 39C tox: inactive

What do the screens show for `CCOc1ccc(C2C(=O)N(C3CCCCCC3)CC(=O)N2Cc2ccc(C)cc2)cc1OC` (stereo unspecified)?
p53ts 32C kill: inactive; IkB signaling: inactive; Peg3 imprint: inactive[10.9 µM]; p53ts 39C tox: inactive

Results for N/C(=N\O)c1cn([C@@H]2O[C@@H](CO)[C@H](O)[C@@H]2O)c2ncnc(NO)c12 ?
p53ts 32C kill: 2µM; IkB signaling: inactive[11.4 µM]; Peg3 imprint: inactive[10.9 µM]; FLuc inh: inactive[11.4 µM]; p53ts 39C tox: 1µM

What do the screens show for `Cc1cccc(C#Cc2ccccc2)n1`?
IMPase cell inh: inactive; p53ts 32C kill: 13µM; IkB signaling: inactive; Peg3 imprint: inactive; FLuc inh: 13µM; p53ts 39C tox: inconclusive

How did Nc1c(-c2nc(-c3cccs3)no2)nnn1-c1ccc(Cl)cc1 do in these assays?
p53ts 32C kill: inactive; IkB signaling: inactive; Peg3 imprint: inactive[10.9 µM]; p53ts 39C tox: inactive

What do the screens show for `COc1ccc2nc(NC(=O)c3cc(C)oc3C)sc2c1`?
IMPase cell inh: inactive; p53ts 32C kill: inactive; p53ts 39C tox: inconclusive

How did CCCCOc1nnc(-c2ccc(OCC)cc2)c2ccccc12 do in these assays?
IMPase cell inh: inactive; p53ts 32C kill: inactive; IkB signaling: inconclusive; Peg3 imprint: inactive[10.9 µM]; p53ts 39C tox: inconclusive

What do the screens show for `O=C(Nc1cccc(Cl)c1)c1cc(-c2ccc3c(c2)OCCO3)on1`?
p53ts 32C kill: inconclusive; IkB signaling: inconclusive; Peg3 imprint: inactive[10.9 µM]; p53ts 39C tox: 3.98µM

How did N#Cc1c(/N=C/c2cccs2)sc2c1CCCCC2 do in these assays?
IMPase cell inh: inactive; p53ts 32C kill: 7.94µM; IkB signaling: inactive; Peg3 imprint: inactive; FLuc inh: 2µM; p53ts 39C tox: 10µM

How did Cc1ccc2c(c1)c(C)c(C)n2CC(O)CN1CCOCC1 (stereo unspecified) do in these assays?
IMPase cell inh: inactive; p53ts 32C kill: inactive; IkB signaling: inactive; Peg3 imprint: inactive; FLuc inh: inactive; p53ts 39C tox: inactive

Results for O=C(OCC(=O)N1CCc2ccccc21)c1cccnc1 ?
IMPase cell inh: inactive; p53ts 32C kill: inactive; IkB signaling: inactive; FLuc inh: inactive; p53ts 39C tox: inactive

Results for COC(=O)c1ccc(C(NC(=O)OCc2ccccc2)/C(C)=C/[C@@H](C)C(=O)N(C)Cc2cccnc2)cc1 (stereo partly specified) ?
p53ts 32C kill: inactive; Peg3 imprint: inactive; p53ts 39C tox: inactive

How did Cc1cc(NC(=O)NC(=O)c2ccc(F)cc2F)n[nH]1 do in these assays?
IMPase cell inh: inactive; p53ts 32C kill: inconclusive; IkB signaling: inconclusive; Peg3 imprint: inactive; FLuc inh: 16µM; p53ts 39C tox: inconclusive

How did O=C(c1cc(-c2cccs2)nc2ccccc12)N1CCN(S(=O)(=O)c2ccccc2)CC1 do in these assays?
IMPase cell inh: inactive

Results for COc1ccc(-c2oc3ccc(C)cc3c(=O)c2O)cc1OC ?
IMPase cell inh: inactive; p53ts 32C kill: inactive; IkB signaling: inactive[11.4 µM]; Peg3 imprint: inactive; FLuc inh: inactive[11.4 µM]; p53ts 39C tox: inactive

Results for Cc1cc2nn(-c3ccccc3)nc2cc1NC(=O)c1cccs1 ?
IMPase cell inh: inactive; p53ts 32C kill: inconclusive; IkB signaling: inactive; Peg3 imprint: inactive; FLuc inh: 16µM; p53ts 39C tox: inconclusive

How did O=C(NCc1ccc2c(c1)OCO2)c1ccc(NC(=O)C2CCCO2)cc1 (stereo unspecified) do in these assays?
IMPase cell inh: inactive; p53ts 32C kill: inactive; IkB signaling: inactive; Peg3 imprint: inactive; FLuc inh: inactive; p53ts 39C tox: inactive

Results for COc1ccccc1C(=O)Nc1ccc2c(c1)nc1n2CCSC1 ?
IMPase cell inh: inactive; p53ts 32C kill: 4µM; IkB signaling: inactive; Peg3 imprint: inactive; FLuc inh: 5µM; p53ts 39C tox: 3.2µM

Results for Cc1ccccc1Nc1c(-c2ccc(N3CCOCC3)cc2)nc2cccc(C)n12 ?
IMPase cell inh: inactive; p53ts 32C kill: inconclusive; IkB signaling: inconclusive; Peg3 imprint: inactive[10.9 µM]; p53ts 39C tox: 7.9µM

Results for Cc1ccc2nc(-c3ccccn3)oc2c1 ?
IMPase cell inh: inactive; p53ts 32C kill: 3.2µM; IkB signaling: inactive; Peg3 imprint: inactive; FLuc inh: 7.9µM; p53ts 39C tox: 5µM
